Screen size: about 310,000 compounds; about 14,000 (4.5%) showed an effect of 50% or more. The effect is printed as a negative number. The entries come from a sample that favours strong results as a whole.
molecular target: human ether-à-go-go-related gene (hERG) potassium channel (human, UniProt Q12809); assay: primary screen, population patch clamp on CHO cells stably expressing hERG; higher = less effect of the substance
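Also: peak tail current of the secondary pulse compared with the same well before compound.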

human ether-à-go-go-related gene (hERG) potassium channel, sequence (Q12809 whole entry, looked up): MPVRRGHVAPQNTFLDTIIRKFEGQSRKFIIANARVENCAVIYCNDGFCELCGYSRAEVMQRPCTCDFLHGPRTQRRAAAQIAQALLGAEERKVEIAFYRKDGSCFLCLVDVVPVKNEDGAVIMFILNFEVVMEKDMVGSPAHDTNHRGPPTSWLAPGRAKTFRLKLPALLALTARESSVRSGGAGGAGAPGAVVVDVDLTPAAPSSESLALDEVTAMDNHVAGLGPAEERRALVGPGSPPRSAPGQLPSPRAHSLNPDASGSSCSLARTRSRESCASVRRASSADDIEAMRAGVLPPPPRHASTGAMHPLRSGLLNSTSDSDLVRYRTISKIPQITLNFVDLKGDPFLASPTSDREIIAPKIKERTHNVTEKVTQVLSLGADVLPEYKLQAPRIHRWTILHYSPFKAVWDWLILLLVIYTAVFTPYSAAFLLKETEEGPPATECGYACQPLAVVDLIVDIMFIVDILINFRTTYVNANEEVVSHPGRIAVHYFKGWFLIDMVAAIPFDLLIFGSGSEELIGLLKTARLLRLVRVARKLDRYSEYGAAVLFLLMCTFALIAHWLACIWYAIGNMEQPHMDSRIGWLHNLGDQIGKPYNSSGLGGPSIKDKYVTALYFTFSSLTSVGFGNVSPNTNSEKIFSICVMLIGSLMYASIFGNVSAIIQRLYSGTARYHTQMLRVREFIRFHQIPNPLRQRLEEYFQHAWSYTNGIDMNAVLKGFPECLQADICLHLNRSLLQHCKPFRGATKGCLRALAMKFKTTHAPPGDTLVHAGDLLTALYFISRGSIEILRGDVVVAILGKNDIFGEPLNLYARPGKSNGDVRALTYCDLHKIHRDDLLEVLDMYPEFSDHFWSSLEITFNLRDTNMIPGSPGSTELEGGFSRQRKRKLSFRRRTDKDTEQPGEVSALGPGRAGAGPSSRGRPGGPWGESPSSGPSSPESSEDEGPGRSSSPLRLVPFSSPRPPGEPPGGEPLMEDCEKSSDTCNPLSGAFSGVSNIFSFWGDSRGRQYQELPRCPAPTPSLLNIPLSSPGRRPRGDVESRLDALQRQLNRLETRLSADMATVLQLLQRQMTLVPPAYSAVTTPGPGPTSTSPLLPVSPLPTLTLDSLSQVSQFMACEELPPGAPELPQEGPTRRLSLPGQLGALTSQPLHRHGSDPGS

Structure (SMILES) | hERG current change (%, negative = inhibition) at 10uM [%]
Cc1cc(C)n(C(=O)COc2ccccc2C)n1 | -3.33
COc1ccc(C(C)NC(=O)CCc2ccccc2)cc1 (centres unmarked) | 10
O=C(Nc1ccc(Cl)cn1)c1ccc(-c2ccc(Cl)c(Cl)c2)o1 | 10.1
C[n+]1ccccc1/C=C/c1cc(Br)ccc1O.[I-] | 14.7
Cc1nc2nc[nH]n2c(=O)c1CCOC(=O)c1ccccc1F | 20.7
C=CCN(c1ccccc1)S(=O)(=O)c1cccc(C(=O)NNC(=O)c2ccncc2)c1 | -7.43
CC1=C(C(=O)OCCBr)C(c2cccc3ccccc23)NC(=O)N1 (centres unmarked) | 17.5
COc1ccc(S(=O)(=O)NCc2ccccn2)cc1Br | 12.5
Cc1ccc(S(=O)(=O)N2CCN(Cc3ccccc3)CC2)c(C)c1N(C)S(=O)(=O)c1ccccc1 | 5.81
CCCCn1c(=O)[nH]c(=O)c2c1nc(-c1cc(Cl)c(OC)c(OC)c1)n2C | 16.2
CCn1ccnc1CN1CCCC(C(=O)c2cccc(C(F)(F)F)c2)C1 (centres unmarked) | -31.1
CCOc1ccc(NC(=O)CN(C)C(=O)c2cccnc2Sc2ccccc2Cl)cc1OCC | -8.63
O=C(Nc1cc(C(=O)N2CCCC2)ccc1N1CCCC1)C1CC1 | -12.9
CN(CCn1ccnc1)Cc1cn(-c2ccccc2)nc1-c1ccc2c(c1)OCO2 | -62.9
CCN(CC)c1cc(C)c2cc(NC(=O)c3ccccc3OC)ccc2n1 | -18.6
NC(=O)COc1ccc(-n2cnnn2)cc1 | 32.4
Cc1ccc(C(C)C)c(OCC(=O)N2CCN(CC(=O)N3CCOCC3)CC2)c1 | 1.81
COC(=O)CCNC(=O)CCc1ccc(S(=O)(=O)N2CCCCCC2)cc1 | -12.1
Cc1ccc(C)c(Cn2nnc3c(=O)[nH]c(C4CCCN(C(=O)C5CCC5)C4)nc32)c1 (centres unmarked) | -32.4

Structure (SMILES) | hERG current change (%, negative = inhibition) at 10uM [%]
Cc1cc(C)n2c(Br)c(CSc3nc4ccccc4s3)nc2n1 | -76.7
OC(CNCC1COc2ccccc2O1)COc1ccccc1F (centres unmarked) | 1.11
Cc1ccc(CN2CCN(/N=C/c3ccc(C)s3)CC2)c(C)c1 | -5.96
O=C(NCC(c1ccco1)N1CCCC1)c1cc2cc(Cl)ccc2o1 (centres unmarked) | -67.7
C#C[C@]1(O)CC[C@H]2[C@@H]3CCC4=Cc5nc6nc7ccccc7n6cc5C[C@]4(C)[C@H]3CC[C@@]21C | -56.8
CC(C)(C)c1ccc(OCCC(=O)OCC(=O)Nc2cccnc2Cl)cc1 | -2.33
C=C1CCC2[C@](C)(CO)[C@H](O)CC[C@@]2(C)[C@@H]1C/C=C1\C(=O)OC[C@H]1O (some centres unmarked) | 18.9
O=C(COC(=O)c1ccc(NS(=O)(=O)c2ccc3c(c2)OCCO3)cc1)NC1CC1 | -1.56
CC(C)(CNC(=O)c1cc(-c2ccc(Cl)s2)nc2ccccc12)N1CCOCC1 | -55.1
CNCc1c(OCc2ccccc2)ccc2ccccc12.Cl | -34.1
Nc1cc(N)nc(SCC(=O)Nc2ccccc2N2CCOCC2)n1 | 2.73
CCC(=O)Nc1cc(-c2nn(C)c(=O)c3ccccc23)ccc1OC | -11.4
CCc1c(C)sc(NC(=O)Cc2ccccc2OC)c1C(=O)N1CCOCC1 | -16.4
COc1cc(NC(=O)NCC2CCN(Cc3ccc(C)cc3)CC2)cc(OC)c1OC | -0.392
CN(CCOc1ccc(Cl)cc1)Cc1cccc(S(=O)(=O)N(C)C)c1 | -56.5
COc1ccc(CCCC(=O)Nc2cc(C)ccc2OC)cc1 | -14.2
COc1ccc(Cl)cc1NC(=O)COc1ccc(S(=O)(=O)N2CCOCC2)cc1C | 10.8
COc1cccc(CCNC(=O)CCc2nnc(-c3ccc4c(c3)OCO4)o2)c1 | -7.05
COc1nc2ccccc2nc1N1CCN(C)CC1 | -23.9

Structure (SMILES) | hERG current change (%, negative = inhibition) at 10uM [%]
CCOc1ccc(CNCc2ccccc2Cl)cc1.Cl | -55.3
COc1cc2ccccc2cc1C(=O)Nc1ccccc1N1CCN(S(C)(=O)=O)CC1 | 6.35
Cc1ccc(N(Cc2ccccc2)C(=O)c2ccc(Cl)c(S(=O)(=O)N3CCOCC3)c2)cc1 | -70.3
O=C1c2ccccc2C(=O)N1CC(O)COCc1ccccc1 (centres unmarked) | 19.4
Cl.NC1=NC2(CCCCC2)N(c2cccc(Cl)c2)C(N)=N1 | 27.9
CCCn1cnc2cc(NCc3ccc(Br)cc3)ccc21 | -73.9
O=C(NCCCN1CCCCCC1)c1ccc2c(Cl)c3c(nc2c1)CCCC3 | -53
COc1cccc(NC(=O)c2ccc3c(c2)CCN3S(C)(=O)=O)c1 | 3.4
CCc1ccc(CN(C)Cc2nc(Cc3cccc(C(F)(F)F)c3)no2)nc1 | -28.1
COc1cccc(C(=O)N(C)CC(=O)Nc2ccc(F)c(F)c2F)c1 | 11.4
Cc1ccc(C(=O)N2CCN(c3ccccn3)CC2)cc1[N+](=O)[O-] | 9.02
COCCNC(=O)c1cccc(OC2CCN(Cc3ccccc3C)CC2)c1 | 6.34
O=C(CN1CCN(S(=O)(=O)c2cccc(Cl)c2)CC1)N1CCCCC1 | -24.8
O=C(O)CCC(=O)Nc1ccc(F)cc1 | 12.7
O=C(O)/C=C/C(=O)c1ccc(O)cc1 | 2.05
Cc1nc2scc(-c3ccccc3)c2c(=O)n1N | -1.43
COc1ccc(CNC(=O)C[C@H]2C(=O)N(CCc3ccccc3)C[C@@H]2Cc2ccccc2)cc1 | -53
N#C/C(=C\c1ccc(-c2nc3ccccc3s2)o1)C(N)=O | 5.03
